A1 inh: inhibitors of the anti-apoptotic protein A1, read as caspase activation | MEF A1-2A-BIM cells, Caspase-Glo 3/7 luminescence, 3 h; percent of clofoctol response, vehicle zero | caspase activation, % (test concentration not listed) | actives 0.066% (n = 330,000) | AID 2462;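 active means over half of replicate activation scores above 10%, or exactly half above 10 with the replicate mean above 10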
VLA-4 inh: inhibition in a human VLA-4 binding assay. P13612. VLA-4 expressing cells, ligand binding flow cytometry. inhibition, % (about 7 µM as worked out from the volumes in the protocol). actives 0.2% (n = 330,000). AID 2557; in the data active means inhibition above about 50%
GRK2 aptamer HTS: human GRK2 inhibition via aptamer displacement. P25098. bead flow cytometry, FAM-aptamer displacement from GRK2. inhibition of aptamer binding, % at 10 µM. actives 0.59% (n = 330,000);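 active means inhibition of aptamer binding above 40%, roughly 3 SD of noise, on plates passing a quality check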;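 further: median bead fluorescence of bound FAM aptamer so fluorescent compounds give negative values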
Target sequence (P25098 whole entry, looked up): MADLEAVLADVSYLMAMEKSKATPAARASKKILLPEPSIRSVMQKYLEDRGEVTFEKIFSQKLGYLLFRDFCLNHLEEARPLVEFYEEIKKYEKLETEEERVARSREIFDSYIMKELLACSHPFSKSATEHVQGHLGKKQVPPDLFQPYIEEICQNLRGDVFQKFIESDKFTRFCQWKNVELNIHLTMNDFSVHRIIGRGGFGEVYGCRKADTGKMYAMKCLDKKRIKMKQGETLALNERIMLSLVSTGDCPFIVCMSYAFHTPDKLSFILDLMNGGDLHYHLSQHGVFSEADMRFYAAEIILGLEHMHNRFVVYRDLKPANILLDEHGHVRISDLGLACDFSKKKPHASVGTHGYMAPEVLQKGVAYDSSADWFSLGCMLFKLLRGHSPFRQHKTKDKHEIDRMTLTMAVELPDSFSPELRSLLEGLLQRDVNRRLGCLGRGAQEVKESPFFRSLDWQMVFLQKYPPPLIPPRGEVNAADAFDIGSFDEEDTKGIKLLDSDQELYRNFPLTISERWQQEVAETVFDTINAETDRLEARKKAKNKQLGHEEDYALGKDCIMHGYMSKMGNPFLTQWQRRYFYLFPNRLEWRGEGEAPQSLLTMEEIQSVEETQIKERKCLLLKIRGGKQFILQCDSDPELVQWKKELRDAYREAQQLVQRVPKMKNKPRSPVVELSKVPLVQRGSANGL
NTR1 ag: NTR1 (human) agonism. activation, % at 20 µM. AID 493036. NTR1-U2OS beta-arrestin-GFP spot imaging, agonist mode. actives 0.17% (n = 330,000);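 active means activation at or above 40% of the spot to cytoplasm intensity ratio, with at least 20 cells analyzed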
Beta2AR agonist: human beta-2 adrenergic receptor agonism by FAP; P07550; Am2.2-beta2AR cells, FAP receptor internalization, flow cytometry; response, % (test concentration not listed); actives 0.43% (n = 340,000); AID 504454;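 active means response above a set limit, near 3 SD of response in nonfluorescent compounds, cut at about 42% in these data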
A number is an active result; i = inactive; nt = not tested or not shown. Most compounds without a hit are left out; they make up all but 1.3% or so of the library.

SMILES	A1 inh	VLA-4 inh	GRK2 aptamer HTS	NTR1 ag	Beta2AR agonist
O=C(C=Cc1cccc(O)c1)c1ccccc1O	nt	nt	nt	nt	56
CCOc1cc(NC(=O)c2cnccn2)c(OCC)cc1NC(=O)c1cccc(F)c1	i	i	68	i	nt
Cc1ccc2c(c1C)NC(C(=O)O)C1CC=CC21 (stereo unspecified)	i	i	47	i	i
O=C(COc1ccc2ccccc2c1Br)N1CCCCC1	i	i	87	i	i
CCOC(=O)c1c(C)[nH]c(C(=O)COC(=O)/C=C/c2ccc(O)c(OC)c2)c1C	i	i	i	i	i
Cc1c(NC(=O)c2cccc(S(=O)(=O)N3CCOCC3)c2)c(=O)n(-c2ccccc2)n1C	i	i	i	i	i
CSCCC(NC(=O)c1ccccc1Cl)C(=O)N1CC(C)OC(C)C1 (stereo unspecified)	i	i	i	i	i
CCOc1ccc(Oc2ccccc2NC(=O)CCNC(C)=O)cc1	i	i	i	i	i
COc1ccc(Cl)cc1-c1nc(SCC(=O)NC(C)C(C)C)n[nH]1 (stereo unspecified)	i	i	i	i	i
CCOc1ccccc1N(C(=O)c1snc(C(N)=O)c1N)C(C(=O)NCC1CCCO1)c1ccc2ncccc2c1 (stereo unspecified)	i	i	i	i	i
Cc1ccc(NC(=O)CN(C)C(=O)c2cc(-c3ccco3)nc3ccccc23)cc1	i	i	83	i	i
Cc1ccc(OCC(=O)NNC(=O)C2CCN(c3nccc(C)n3)CC2)cc1	i	i	i	i	105
CN(C(=O)COC(=O)c1ccccc1Cc1ccccc1)C1CCS(=O)(=O)C1 (stereo unspecified)	i	i	i	i	i
Cc1cc2c(=O)n(Cc3ccco3)c(SCC(=O)c3ccc(Cl)s3)nc2s1	i	i	i	i	52
CCOc1ccc(NC(=O)CSC2=NN3CCCC(=O)N=C3S2)cc1	i	i	i	i	i
CCCn1c(C)cc(/C=C(\C#N)C(=O)OCC(=O)N(CC)c2c(N)n(Cc3ccccc3)c(=O)[nH]c2=O)c1C	nt	nt	nt	nt	i
CC(Oc1ccc(Cl)cc1)c1ccnn1S(=O)(=O)c1ccccc1 (stereo unspecified)	i	i	i	i	i
COc1ccnc(CS(=O)c2nc3cc(C(O)(F)F)ccc3[nH]2)c1OC (stereo unspecified)	i	i	i	i	i
Oc1ccc(N=C/C=C/c2ccc(Br)cc2)cc1-c1nc2ccccc2s1	i	i	41	i	nt
CCOC(=O)c1c(SCCN2CCCC2)n(-c2ccccc2)c(=S)n(-c2ccccc2)c1=O	nt	nt	nt	nt	53
O=C(Oc1ccc2ccccc2c1Br)N1CCCCCC1	i	i	i	i	62
O=C(COC(=O)/C=C/c1ccc(Cl)cc1)NC1CCCCCC1	i	i	i	i	44
Cc1cc(=O)oc2cc(OCC(=O)Nc3ccc(N4CCC(C)CC4)cc3)ccc12	i	i	i	i	51
Cc1cc(=O)oc2cc(OC(C)C(=O)Nc3ccc(N4CCCCC4)cc3)ccc12 (stereo unspecified)	i	i	i	i	i
O=C(COc1ccc(Cl)cc1)NCCCNC(=O)c1ccncc1	i	i	i	i	i
SMILES	A1 inh	VLA-4 inh	GRK2 aptamer HTS	NTR1 ag	Beta2AR agonist
N#Cc1ccccc1OCC(=O)N(C1CCCCC1)C1CCS(=O)(=O)C1 (stereo unspecified)	i	i	i	i	i
O=C(NCCCn1ccnc1)/C(=C\c1cccs1)NC(=O)c1ccco1	i	i	41	i	i
COc1cc2c3nnc(-c4ccc(F)cc4)c-3cn(Cc3cccc(C)c3)c2cc1OC	i	i	i	124	i
CC(=O)N1CCN(C(=S)NCc2ccccc2)CC1	i	54	i	i	i
Cc1cc(C)n(-c2nc(NC(C)(C)C)nc(NC(C)(C)C)n2)n1	i	i	i	i	i
CCOC(=O)CC(=O)CSc1nc2sc(C)cc2c(=O)n1Cc1ccco1	i	i	i	i	i
CN(C(=S)NC(=O)C12CC3CC(CC(C3)C1)C2)c1ccc(O)cc1	i	i	59	i	i
CC(=NNC(=O)CSc1nc2ccccc2o1)c1ccco1	i	i	i	i	i
C#CCOCCOCCOCCNc1nc(N2CCN(C(=O)CCCCCCCCCCNC(=O)Cn3cc(CCCCCN)nn3)CC2)nc(N2CCN(C(=O)CCCCCCCCCCNC(=O)[C@@H](CCSC)n3cc(CCO)nn3)CC2)n1	i	i	i	i	75
COc1cc(NC(=O)c2cccc(C)c2)ccc1NC(=O)c1cc2ccccc2o1	8.2	i	i	i	i
S=C(Nc1cc(Cl)cc(Cl)c1)NC1CCN(Cc2ccccc2)CC1	i	i	i	52	i
C#CCOCCOCCOCCNc1nc(N2CCN(C(=O)CCCCCCCCCCNC(=O)Cn3cc(CCCCCN)nn3)CC2)nc(N2CCN(C(=O)CCCCCCCCCCNC(=O)Cn3cc(CCCCCN)nn3)CC2)n1	i	i	i	i	45
CCOC(=O)c1ccc2c(c1)C1C=CCC1C(C(=O)O)N2 (stereo unspecified)	i	i	88	i	nt
CCCCc1ccc(NC(=O)CSC2=NN3CCCC(=O)N=C3S2)cc1	i	i	i	i	71
COC(=O)C1=C(C)N(Cc2ccccc2)C(=NCc2cccc(Cl)c2)N[C@H]1c1cccc(F)c1	i	i	i	i	48
CC(C)Cc1nc2oc3c(N4CCN(CCO)CC4)ncnc3c2c2c1CCCC2	i	i	45	i	i
Cc1ccc(NC(=O)COC(=O)c2ccc(OCc3c(C)noc3C)cc2)cc1S(=O)(=O)N1CCOCC1	i	i	i	i	i
O=C(NCCCN1CCCC1=O)C1CCN(S(=O)(=O)c2ccc(Cl)cc2)CC1	i	i	i	i	i
Cc1ccc(CNC(=O)c2cc(S(=O)(=O)N3CCCCC3)ccc2N2CCOCC2)cc1	i	i	i	i	i
C=C1C(=O)[C@@]23[C@H](O)C[C@@H]4C(C)(C)CC[C@H](O)[C@@]4(C)[C@@H]2CC[C@@H]1[C@H]3O	i	i	i	i	46
O=[N+]([O-])c1ccc(N=Nc2c(Cl)cc(O)cc2Cl)cc1	i	i	i	nt	55
O=C(O)CCCCCN1C(=O)/C(=C/c2cn(-c3ccccc3)nc2-c2cccs2)SC1=S	nt	nt	nt	nt	i
Cc1c(Cl)cccc1NC(=O)COC(=O)Cn1cnc2c1c(=O)n(C)c(=O)n2C	i	i	i	i	i
CCN(CC)c1ccc(/C=C/C(=O)c2cccnc2)cc1	i	50	i	i	i
Cc1nn(C(C)C(=O)NCCc2cccs2)c(=O)c2nn(-c3ccccc3)c(C)c12 (stereo unspecified)	i	i	i	i	i
SMILES	A1 inh	VLA-4 inh	GRK2 aptamer HTS	NTR1 ag	Beta2AR agonist
NC(=O)C1CCN(C(=O)COc2ccc3ccccc3c2Br)CC1	i	i	i	i	i
COc1ccc(C(OC(=O)c2ccco2)C(=O)NC(C)(C)C)cc1OC (stereo unspecified)	nt	nt	nt	nt	i
CCN1/C(=C\C(=S)Nc2ccccc2)Sc2ccccc21	i	i	i	i	i
CCOC(=O)N1CCN(c2ncnc3c2oc2nc(C(C)C)c4c(c23)CCC4)CC1	i	i	i	i	i
C/C(=N\NC(=O)Nc1ccccc1)c1ccc2ccccc2c1	i	i	100	i	i
CN(Cc1ccco1)C(=O)CSc1nn2c(=O)c(C(C)(C)C)nnc2s1	i	i	i	i	i
O=C(Nc1ccc2oc(-c3ccc(F)cc3)nc2c1)c1ccccc1F	i	i	i	i	i
O=[N+]([O-])c1c(Nc2ccccn2)cc(Cl)c2nonc12	i	i	i	i	63
Cc1sc(NC(=O)C2=COCCO2)nc1-c1ccc(Cl)cc1	i	i	i	i	i

Assay outcomes as filed in PubChem.
